# Source: PubChem BioAssay (NCI)
# The panel holds about 79,000 compounds, 15% with a hit somewhere; the sample as a whole holds those more often. Values without a mark were called inactive. Activity calls are given as the source filed them. Rule as the data show it: active = growth inhibition above about 70%; inactive = the rest.
# Assay: NCI Yeast Anticancer Drug Screen. Data for the cln2 rad14 strain (AID 165);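 also: 0% = growth equal to vehicle treated cultures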
# Details: S. cerevisiae cln2 rad14 strain, stronger effect = higher value; at 50.0 µM unless noted
# In short: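 Yeast carrying cln2 and rad14 alterations (cell cycle control and DNA damage repair) were exposed to compounds. Growth inhibition was measured against vehicle-treated controls.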
row,Compound,growth inhibition [%]
1,O=C1C(CN2CCCC2)CCCC1CN1CCCC1 (stereo not given),2.15
2,CC(C)(O)CCO,-10.7
3,CC(C)CCC[C@@H](C)C1CCC2[C@@H]3CCC4C[C@@H](CCC=C(c5cc(Cl)c(O)c(C(=O)O)c5)c5cc(Cl)c(O)c(C(=O)O)c5)CC[C@]4(C)C3CC[C@@]21C (stereo not given in full),-41
4,CN1C(=O)C(c2c[nH]c3ccccc23)N(C)C(=O)C1c1c[nH]c2ccccc12 (stereo not given),-20.1
5,Cc1c2c(c(O)c3sccc13)C(C)(C)OC2=O,-59
6,Cc1cc(C)c(S(=O)(=O)Oc2ccccc2)c(C)c1,1.7
7,O=C1CSC(c2ccc([N+](=O)[O-])cc2)N1c1ccc(-n2c(-c3ccccc3)nc3ccccc3c2=O)cc1 (stereo not given),-10.5
8,CC(C)c1ccccc1O,8.8
9,COc1ccc(NC(=S)N/N=C(\C)c2ccccn2)cc1,35.4
10,COc1ccc(-[n+]2nc(S(=O)(=O)O)c(/C=C/c3ccc(N(C)C)cc3)cc2C#N)cc1,6.65
11,Cn1c(=O)c(C(=O)Nc2nc(C34CC5CC(CC(C5)C3)C4)cs2)c(O)c2ccccc21,11.1
12,O=C(COc1ccc(Cl)cc1)Nc1cc(Cl)c(Cl)cc1Cl,-17.7
13,CC(O)c1cccc(NC(=O)NC2CCCCC2)c1 (stereo not given),-6.1
14,Cc1cc(C)c2nccc(NCCCN(C)C)c2c1[N+](=O)[O-],5.35
15,CNC(=O)Nc1c(C)cccc1C,-26.2
16,Clc1cc2cc3cccc[n+]3cc2cc1Cl,-22.9
17,CCOC(=O)CN(Cn1cncn1)Cn1cncn1,-30.2
18,CC(C)(O)CCNc1ncnc2c1ncn2C1OC(CO)C(O)C1O (stereo not given),-6.8
19,Clc1ccc(/C=C/c2nc(Cl)c(-c3ccc(Cl)cc3)c(Cl)n2)cc1,14.3
20,N#CC(c1ccccc1)c1ccc2ccccc2n1 (stereo not given),2.6

row,Compound,growth inhibition [%]
1,O=C(O)CCNCCC(=O)O,-25.5
2,O=C(O)/C(=C/c1cccs1)c1ccc(F)cc1,28.9
3,COc1cc(C(=O)NNC(=O)c2ccc(Cl)c(Cl)c2)cc(OC)c1OC,18.4
4,COC(=O)C(CCCCCCCC(C(=O)OC)c1nc2n(c1O)C(=N)N=N2)c1nc2n(c1O)C(=N)N=N2 (stereo not given),11.8
5,CC(C)(C)C1C=C(Sc2ccccc2)C(=O)O1 (stereo not given),1.8
6,COc1ccc(/C(C)=C\C(=O)O)c(O)c1OC,3.55
7,O=C1CSC(c2cccc([N+](=O)[O-])c2)N1c1nncs1 (stereo not given),5.15
8,CCC1(C=O)C(=O)NC(=O)N1C (stereo not given),6.25
9,O=C(C[n+]1ccccc1)c1ccc(O)c(I)c1,21.7
10,O=C1C2C3ON(c4ccccc43)C2C(=O)N1c1ccccc1 (stereo not given),2.4
11,CCCCCN=C(N)C(N)=NCCCCC,-31.1
12,CC1=CC(C)C(C(=O)OCC(C)C)C(C(=O)OCC(C)C)C1 (stereo not given),1.45
13,CCCOC(=O)N(C)c1ccccc1,-32.3
14,N#CC1CC2CC1C1OC21 (stereo not given),9.35
15,C/C=C/C=C/C(=O)OCCCC,5.65
16,Cc1c(OCCCOc2ccc3c(=O)cc(-c4ccccc4)oc3c2C)ccc2c(=O)cc(-c3ccccc3)oc12,31.5
17,O=c1[nH]c2ccc([N+](=O)[O-])cc2nc1/C(=N/Nc1ccccc1)C(O)c1ccco1 (stereo not given),6
18,COc1cccc(C)c1O,6.55
19,CC(NC(C#N)CC12CC3CC(CC(C3)C1)C2)c1ccccc1 (stereo not given),12.2
20,CCOC(=O)/C(SC#N)=C(/N)N1CCCC1,9.95

# Assay: NCI Yeast Anticancer Drug Screen. Data for the bub3 strain (AID 167)
# Details: S. cerevisiae bub3 mutant strain, stronger effect = higher value; at 50.0 µM unless noted
# In short: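 Yeast carrying a defined mutation is treated with each compound, and growth is compared with that of vehicle-exposed cells to give inhibition.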
row,Compound,growth inhibition
1,O=C1C(CN2CCCC2)CCCC1CN1CCCC1 (stereo not given),7.3%
2,CC(C)(O)CCO,-25.9%
3,CC(C)CCC[C@@H](C)C1CCC2[C@@H]3CCC4C[C@@H](CCC=C(c5cc(Cl)c(O)c(C(=O)O)c5)c5cc(Cl)c(O)c(C(=O)O)c5)CC[C@]4(C)C3CC[C@@]21C (stereo not given in full),8.5%
4,CN1C(=O)C(c2c[nH]c3ccccc23)N(C)C(=O)C1c1c[nH]c2ccccc12 (stereo not given),-27.9%
5,Cc1c2c(c(O)c3sccc13)C(C)(C)OC2=O,-26.4%
6,Cc1cc(C)c(S(=O)(=O)Oc2ccccc2)c(C)c1,11.8%
7,O=C1CSC(c2ccc([N+](=O)[O-])cc2)N1c1ccc(-n2c(-c3ccccc3)nc3ccccc3c2=O)cc1 (stereo not given),30%
8,CC(C)c1ccccc1O,0.45%
9,COc1ccc(NC(=S)N/N=C(\C)c2ccccn2)cc1,80.1% (active)
10,COc1ccc(-[n+]2nc(S(=O)(=O)O)c(/C=C/c3ccc(N(C)C)cc3)cc2C#N)cc1,5.85%
11,Cn1c(=O)c(C(=O)Nc2nc(C34CC5CC(CC(C5)C3)C4)cs2)c(O)c2ccccc21,-10%
12,O=C(COc1ccc(Cl)cc1)Nc1cc(Cl)c(Cl)cc1Cl,11.2%
13,CC(O)c1cccc(NC(=O)NC2CCCCC2)c1 (stereo not given),29.4%
14,Cc1cc(C)c2nccc(NCCCN(C)C)c2c1[N+](=O)[O-],-10.8%
15,CNC(=O)Nc1c(C)cccc1C,0.05%
16,Clc1cc2cc3cccc[n+]3cc2cc1Cl,14.6%
17,CCOC(=O)CN(Cn1cncn1)Cn1cncn1,-43.4%
18,CC(C)(O)CCNc1ncnc2c1ncn2C1OC(CO)C(O)C1O (stereo not given),13.9%
19,Clc1ccc(/C=C/c2nc(Cl)c(-c3ccc(Cl)cc3)c(Cl)n2)cc1,-23.8%
20,N#CC(c1ccccc1)c1ccc2ccccc2n1 (stereo not given),33.5%

row,Compound,growth inhibition
1,O=C(O)CCNCCC(=O)O,5.05%
2,O=C(O)/C(=C/c1cccs1)c1ccc(F)cc1,-3.2%
3,COc1cc(C(=O)NNC(=O)c2ccc(Cl)c(Cl)c2)cc(OC)c1OC,33.3%
4,COC(=O)C(CCCCCCCC(C(=O)OC)c1nc2n(c1O)C(=N)N=N2)c1nc2n(c1O)C(=N)N=N2 (stereo not given),10.2%
5,CC(C)(C)C1C=C(Sc2ccccc2)C(=O)O1 (stereo not given),61.2%
6,COc1ccc(/C(C)=C\C(=O)O)c(O)c1OC,22.1%
7,O=C1CSC(c2cccc([N+](=O)[O-])c2)N1c1nncs1 (stereo not given),3.4%
8,CCC1(C=O)C(=O)NC(=O)N1C (stereo not given),1.7%
9,O=C(C[n+]1ccccc1)c1ccc(O)c(I)c1,0.35%
10,O=C1C2C3ON(c4ccccc43)C2C(=O)N1c1ccccc1 (stereo not given),3.6%
11,CCCCCN=C(N)C(N)=NCCCCC,5.5%
12,CC1=CC(C)C(C(=O)OCC(C)C)C(C(=O)OCC(C)C)C1 (stereo not given),23%
13,CCCOC(=O)N(C)c1ccccc1,-22.6%
14,N#CC1CC2CC1C1OC21 (stereo not given),-2.25%
15,C/C=C/C=C/C(=O)OCCCC,15.1%
16,Cc1c(OCCCOc2ccc3c(=O)cc(-c4ccccc4)oc3c2C)ccc2c(=O)cc(-c3ccccc3)oc12,-39.9%
17,O=c1[nH]c2ccc([N+](=O)[O-])cc2nc1/C(=N/Nc1ccccc1)C(O)c1ccco1 (stereo not given),-10.6%
18,COc1cccc(C)c1O,20.6%
19,CC(NC(C#N)CC12CC3CC(CC(C3)C1)C2)c1ccccc1 (stereo not given),6.75%
20,CCOC(=O)/C(SC#N)=C(/N)N1CCCC1,0.75%
